In PubChem BioAssay (Tox21):
Results filed as inconclusive are left out. Entries that show only a call come without a potency. The source made the active and inactive calls. Calls come from the whole dose curve; as a rule, active = well fitted cell-killing curve with a large enough effect in the repeat runs; inconclusive = weak or mixed curves, or effect the other way; inactive = no such curve, though single readings can be large or run the other way.
Potency is the fitted concentration of half-maximal effect.

Assay: qHTS assay to identify small molecule agonists of the vitamin D receptor (VDR) signaling pathway - cell viability counter screen (AID 743224); note: nearly all actives have a fitted effect of over 50% in size
Conditions: VDR-bla HEK293T viability, CellTiter-Glo luminescence, 16 h; series mostly up to 62.6 µM
Procedure, shortened: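 Plated VDR-bla cells (4 h, 37C) received compound, incubated 16 h, then LiveBLAzer substrate 2 h RT; CellTiter-Glo added afterwards, luminescence read at 30 min.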
For Cc1cc(S(=O)(=O)O)ccc1N=Nc1c(O)ccc2ccccc12, the Potency was “inactive”. In the case of CCCc1c(OCCCOc2ccc(OCC(=O)O)cc2)ccc(C(C)=O)c1O, the Potency is reported as “inactive”. In the case of COC(=O)Nc1nc2ccc(C(=O)c3cccs3)cc2[nH]1, the Potency is reported as “inactive”. With C1COCO1 the Potency was “inactive”. In the case of CN(C)CCOC1=Cc2ccccc2Sc2ccc(Cl)cc21, the Potency is reported as “inactive”. For CCOC(=O)CC(=O)C(=O)OCC, the Potency was “inactive”. With Cc1ccc(Nc2nccc(N(C)c3ccc4c(C)n(C)nc4c3)n2)cc1S(N)(=O)=O the Potency was “inactive”. With O=C(N[C@@H](c1ccccc1)[C@@H]1CCCCN1)c1cccc(C(F)(F)F)c1Cl the Potency was 30.9 µM (active). With CC(C)CCCCCCOC(=O)CCCCC(=O)OCCCCCCC(C)C the Potency was “inactive”. In the case of C[C@]12CCC(=O)C=C1C=C[C@@H]1[C@@H]2CC[C@@]2(C)[C@H]1CC[C@@]21CCC(=O)O1, the Potency is reported as “inactive”. With CCCCC(=O)O[C@]1(C(=O)CO)CC[C@H]2[C@@H]3CCC4=CC(=O)CC[C@]4(C)[C@H]3[C@@H](O)C[C@@]21C the Potency was “inactive”. For CCC1(C)CC(=O)NC1=O (centres undefined), the Potency was “inactive”. For CCCCCC=CCC=CCCCCCCCC(=O)OCC, the Potency was 29.8 µM (active). In the case of CC(=O)[C@H]1CC[C@H]2[C@@H]3C=CC4=CC(=O)CC[C@@]4(C)[C@@H]3CC[C@]12C, the Potency is reported as “inactive”. For O=C1NCCN1, the Potency was “inactive”. For C=CCNc1nc(NCC=C)nc(N2CCN(C(c3ccc(F)cc3)c3ccc(F)cc3)CC2)n1, the Potency was “inactive”. In the case of COC(=O)CC(=O)C(C)(C)C, the Potency is reported as “inactive”. In the case of C=CCOC(=O)/C=C\C(=O)OCC=C, the Potency is reported as “inactive”. In the case of CCC(C(=O)OCCN(CC)CC)c1ccccc1 (centres undefined), the Potency is reported as “inactive”. In the case of CN(C(=O)C(Cl)Cl)c1ccc(OC(=O)c2ccco2)cc1, the Potency is reported as “inactive”. For CCOC(=O)c1ccccc1C, the Potency was “inactive”. In the case of C[N+](C)(C)CCOC(N)=O, the Potency is reported as “inactive”. With CO/N=C1\CN(c2nc3c(cc2F)c(=O)c(C(=O)O)cn3C2CC2)CC1CN (centres undefined) the Potency was “inactive”. For CN1C(=O)CC(C)(c2ccccc2)C1=O (centres undefined), the Potency was “inactive”. With NC(=O)Cn1c(=O)cc(CCN2CCN(c3nccc4sccc34)CC2)c2ccc(F)cc21 the Potency was “inactive”. With CC(=O)[C@H]1CC[C@H]2[C@@H]3C[C@H](C)C4=CC(=O)CC[C@]4(C)[C@H]3[C@@H](O)C[C@]12C the Potency was “inactive”. For Cc1occc1C(=O)Nc1ccc(C(=O)N2CCC(F)(F)/C(=C\C(=O)N3CCC(N4CCCCC4)CC3)c3ccccc32)cc1, the Potency was “inactive”. In the case of CCCCCCCCCCOS(=O)(=O)O, the Potency is reported as “inactive”. With CC(CCc1ccc2c(c1)OCO2)NN (centres undefined) the Potency was “inactive”. For CCOC(=O)OCC, the Potency was “inactive”. With Cc1cnc(C)c(C)n1 the Potency was “inactive”. For COc1ccc([C@@H]2Sc3ccccc3NC(=O)[C@@H]2O)cc1, the Potency was “inactive”. In the case of CC(C)C(=O)O, the Potency is reported as “inactive”. With CCOC(=O)/C=C/C(=O)O the Potency was “inactive”.
